Results filed as inconclusive are left out. Activity calls are given as the source filed them.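 Rule for the calls, unless noted: active = binding below the plate cutoff, the plate median minus 3 SD, with a reading above zero; inconclusive = below the plate cutoff but reading exactly zero; inactive = the rest.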

The nature of test [1]: rapamycin-like changes in RPL19A-GFP expression – cell-based, S. cerevisiae, multiplex flow cytometry, primary screen (AID 1862; in the data active = percent of DMSO control GFP below about 86%;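 note: lower values mimic rapamycin by blocking the RPL19A rise seen in DMSO cells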). The settings on record: S. cerevisiae RPL19A-GFP strain, flow cytometry fluorescence, 3 h; at 10 µM; stronger effect = lower value. A general note: Flow cytometry measures light scatter and fluorescence of single cells or particles in a stream.
The nature of test [2]: TOR pathway GLN3 branch reporter MEP2-GFP changes – S. cerevisiae, multiplex flow cytometry, primary screen (AID 1867;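 active = GFP response, as percent of the DMSO control, above the screen-wide mean plus 3 SD, about 139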;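 note: median GFP channel fluorescence of barcode-gated MEP2-GFP cells measured by flow cytometry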). The settings on record: S. cerevisiae MEP2-GFP strain, 3 h, at 10 µM, stronger effect = higher value, 100% means same as DMSO wells.
Test [3] in a line: TOR pathway RTG branch CIT2 reporter changes – S. cerevisiae, GFP fusion, multiplex flow cytometry, primary screen (AID 1870;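 active = percent response above a set limit, the screen-wide mean plus 3 SD, cut at about 130% in these data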;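 note: barcoded CIT2-GFP strain pooled with four other GFP strains with rapamycin as positive control; median GFP fluorescence per well over plate mean of DMSO wells so 100% = DMSO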). Particulars: S. cerevisiae CIT2-GFP expression, 3 h, at 10 µM, stronger effect = higher value.
A short description of test [4]: TOR pathway LAP4-GFP level changes – S. cerevisiae, multiplex flow cytometry, primary screen (AID 1873;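 active = GFP signal, as percent of the solvent control, above the screen mean plus 3 SD, about 149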). Particulars: S. cerevisiae LAP4-GFP expression, 3 h, at 10 µM, stronger effect = higher value.
Test [5] in a line: yeast AGP1-GFP level changes, GLN3 branch – cell-based, multiplex flow cytometry, S. cerevisiae, primary screen (AID 1887;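 active = GFP signal above the screen-wide mean plus 3 SD, that is over about 124.5% of the solvent control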;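 note: AGP1-GFP fusion strain of S. cerevisiae within a five-strain barcoded multiplex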). Particulars: 3 h, at 10 µM, stronger effect = higher value.
Test [6] can be described thus: reduced mouse 2C T cell binding to pMHC/ICAM-1 vesicles – MLPCN validation set, flow cytometry, LFA-1/ICAM-1 modulator project, pilot screen (AID 2523;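 active = response below a set limit, under 55% cells CD8-positive and vesicle-bound, and CD8 cells' 90th-percentile brightness under 279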;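 for vesicle binding response: mean PE anti-B7-1 fluorescence of CD8+ cells relative to row control; 100% = QL9-loaded vesicles with DMSO vehicle in the same plate row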). Particulars: 2C mouse CD8+ T cells, at 7 µM, stronger effect = lower value; double positive events: measured here: CD8+/vesicle+ event percentage.
The target of test [7] is Integrin beta-1 (Homo sapiens) + Integrin alpha-4 (Homo sapiens) (UniProt P13612+P05556). Kind of test: alpha4beta1 integrin LIBS antibody binding reduction – U937 cells, HUTS-21 mAb, flow cytometry, validation set, VLA-4 allosteric modulator project, pilot screen (AID 2674;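 active = inhibition above 50%, about 3 SD of the validation set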;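 note: antibody binding induced by the VLA-4 ligand LDV present at three times its Kd; 0% = LDV ligand with antibody and no compound and 100% = antibody without LDV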). The settings on record: HUTS-21 LIBS mAb binding, at 6.7 µM, stronger effect = higher value, binding induced by LDV ligand.
Sequence of Integrin beta-1 (Homo sapiens) + Integrin alpha-4 (Homo sapiens) (P05556 whole entry, looked up): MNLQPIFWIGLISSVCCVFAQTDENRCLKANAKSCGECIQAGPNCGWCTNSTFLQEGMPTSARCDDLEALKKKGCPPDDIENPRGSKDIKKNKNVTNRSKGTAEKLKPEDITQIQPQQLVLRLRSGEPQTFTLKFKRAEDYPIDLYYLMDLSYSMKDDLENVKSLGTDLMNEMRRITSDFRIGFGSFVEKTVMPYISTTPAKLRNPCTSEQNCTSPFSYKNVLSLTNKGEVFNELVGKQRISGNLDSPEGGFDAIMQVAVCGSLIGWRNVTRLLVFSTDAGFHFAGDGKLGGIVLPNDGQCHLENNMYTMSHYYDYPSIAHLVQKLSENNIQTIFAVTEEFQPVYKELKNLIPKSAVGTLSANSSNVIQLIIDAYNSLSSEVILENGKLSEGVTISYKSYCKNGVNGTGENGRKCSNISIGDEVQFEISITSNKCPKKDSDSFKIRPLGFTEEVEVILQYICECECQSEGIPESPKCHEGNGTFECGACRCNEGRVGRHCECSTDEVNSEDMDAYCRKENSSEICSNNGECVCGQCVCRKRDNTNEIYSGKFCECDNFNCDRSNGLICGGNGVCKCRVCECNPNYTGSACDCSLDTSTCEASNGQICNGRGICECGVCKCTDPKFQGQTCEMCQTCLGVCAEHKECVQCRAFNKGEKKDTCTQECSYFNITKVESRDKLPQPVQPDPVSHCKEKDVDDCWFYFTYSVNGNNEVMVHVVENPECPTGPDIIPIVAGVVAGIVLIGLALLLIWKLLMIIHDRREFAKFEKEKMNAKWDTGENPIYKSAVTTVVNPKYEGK
Sequence of Integrin beta-1 (Homo sapiens) + Integrin alpha-4 (Homo sapiens) (P13612 whole entry, looked up): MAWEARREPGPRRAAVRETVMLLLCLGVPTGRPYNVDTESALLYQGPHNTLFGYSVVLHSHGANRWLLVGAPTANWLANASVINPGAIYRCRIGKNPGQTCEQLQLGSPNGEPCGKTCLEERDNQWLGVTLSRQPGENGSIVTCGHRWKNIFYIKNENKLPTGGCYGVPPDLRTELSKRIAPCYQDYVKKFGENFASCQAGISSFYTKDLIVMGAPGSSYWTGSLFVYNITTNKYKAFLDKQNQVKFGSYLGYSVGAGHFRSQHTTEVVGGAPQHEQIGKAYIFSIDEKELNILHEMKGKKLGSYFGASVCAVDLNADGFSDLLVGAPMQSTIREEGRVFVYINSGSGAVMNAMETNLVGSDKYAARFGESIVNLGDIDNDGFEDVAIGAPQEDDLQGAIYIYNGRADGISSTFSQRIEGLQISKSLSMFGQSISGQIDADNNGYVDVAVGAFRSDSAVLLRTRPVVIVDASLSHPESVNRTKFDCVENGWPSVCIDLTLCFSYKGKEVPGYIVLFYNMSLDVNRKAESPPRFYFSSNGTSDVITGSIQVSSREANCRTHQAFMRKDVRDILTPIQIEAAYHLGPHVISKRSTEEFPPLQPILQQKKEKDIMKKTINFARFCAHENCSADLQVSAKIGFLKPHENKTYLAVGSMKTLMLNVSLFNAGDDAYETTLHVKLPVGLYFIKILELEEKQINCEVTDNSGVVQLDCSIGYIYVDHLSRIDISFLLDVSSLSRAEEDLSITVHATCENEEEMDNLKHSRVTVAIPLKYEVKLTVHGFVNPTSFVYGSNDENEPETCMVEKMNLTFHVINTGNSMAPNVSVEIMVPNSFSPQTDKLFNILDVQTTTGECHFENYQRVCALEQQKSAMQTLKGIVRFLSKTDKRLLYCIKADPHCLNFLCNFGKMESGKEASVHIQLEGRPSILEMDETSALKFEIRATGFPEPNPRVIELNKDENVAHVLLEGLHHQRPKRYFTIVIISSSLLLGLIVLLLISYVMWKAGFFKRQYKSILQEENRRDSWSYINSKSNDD

A short description of test [8]: calorie-restriction mimetic ROS inhibitors, yeast – validation compound set, pilot screen (AID 2706;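 active = superoxide response below 65% of plate, a cut near 3 SD across the whole screen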;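 note: yeast exposed to compound for one week at 30 degrees C before staining; 100% = mean of all compound wells on the same plate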). The settings on record: S. cerevisiae aging, superoxide DHE fluorescence; at 10 µM; stronger effect = lower value.
In test [9] the target is Beta-adrenergic receptor kinase 1 (Homo sapiens) (UniProt P25098). The test can be described thus: GRK2 binders displacing RNA aptamer, biochemical, validation, human GRK2, bead flow cytometry (AID 488806;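 active = aptamer binding inhibition above 30%, about 3 SD of noise from non-fluorescent compounds; inactive = inhibition at or below 30%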). Particulars: bead-bound GRK2, FAM-aptamer displacement, at 10 µM, stronger effect = higher value.
Sequence of Beta-adrenergic receptor kinase 1 (Homo sapiens) (P25098 whole entry, looked up): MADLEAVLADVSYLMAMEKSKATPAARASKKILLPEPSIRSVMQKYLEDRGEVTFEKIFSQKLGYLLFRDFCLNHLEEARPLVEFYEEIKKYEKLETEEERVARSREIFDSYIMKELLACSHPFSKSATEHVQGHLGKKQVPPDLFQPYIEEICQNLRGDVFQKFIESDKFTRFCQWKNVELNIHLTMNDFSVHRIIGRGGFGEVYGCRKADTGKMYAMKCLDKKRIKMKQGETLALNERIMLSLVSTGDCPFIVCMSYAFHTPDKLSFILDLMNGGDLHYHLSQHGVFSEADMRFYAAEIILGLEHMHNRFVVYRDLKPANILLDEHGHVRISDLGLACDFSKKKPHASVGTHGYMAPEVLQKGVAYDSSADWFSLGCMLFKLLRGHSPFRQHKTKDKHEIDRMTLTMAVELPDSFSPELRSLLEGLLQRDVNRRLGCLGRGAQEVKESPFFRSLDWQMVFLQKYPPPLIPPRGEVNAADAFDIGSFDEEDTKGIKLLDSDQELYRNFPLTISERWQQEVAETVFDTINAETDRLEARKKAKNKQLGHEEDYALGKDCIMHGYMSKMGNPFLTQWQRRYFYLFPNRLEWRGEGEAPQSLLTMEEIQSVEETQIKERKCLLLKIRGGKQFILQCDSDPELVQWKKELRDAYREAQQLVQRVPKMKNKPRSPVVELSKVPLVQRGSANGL
The target in test [10] is Beta-2 adrenergic receptor (Homo sapiens) (UniProt P07550). Kind of test: agonist-induced loss of surface beta2AR – cell-based, FAP fluorogen, flow cytometry, validation set, pilot screen (AID 504459;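 active = percent response above 42, roughly 3 SD of non-fluorescent test compounds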;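 note: agonist-driven loss of surface beta2AR via internalization measured by FAP dye flow cytometry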). Particulars: Am2.2-beta2AR cells, at 10 µM, stronger effect = higher value.
Sequence of Beta-2 adrenergic receptor (Homo sapiens) (P07550 whole entry, looked up): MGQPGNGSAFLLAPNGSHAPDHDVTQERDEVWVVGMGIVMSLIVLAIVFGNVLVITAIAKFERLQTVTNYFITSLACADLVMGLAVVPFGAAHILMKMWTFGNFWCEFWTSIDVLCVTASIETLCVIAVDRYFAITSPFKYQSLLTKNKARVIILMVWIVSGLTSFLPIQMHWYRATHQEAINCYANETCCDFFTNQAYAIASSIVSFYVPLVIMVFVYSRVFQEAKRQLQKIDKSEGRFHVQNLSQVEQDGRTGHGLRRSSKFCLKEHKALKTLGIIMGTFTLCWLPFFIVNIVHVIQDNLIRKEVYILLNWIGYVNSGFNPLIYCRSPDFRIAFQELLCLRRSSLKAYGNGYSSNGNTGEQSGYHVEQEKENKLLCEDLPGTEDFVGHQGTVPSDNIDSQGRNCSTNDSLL
Test [11] concerns the target AP-2 complex subunit beta (Homo sapiens) (UniProt P63010). The test can be described thus: beta-arrestin/AP2 interaction blockers – biochemical, validation set, GST-AP2 beads, flow cytometry, pilot screen (AID 504541;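 active = inhibition above 54%, about 3 SD of non-fluorescent compounds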;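 note: AP2 carries R879A mutation and is captured from E. coli lysate; bead-bound FITC arrestin peptide fluorescence measuring arrestin peptide binding to AP2; 0% = DMSO wells and 100% = excess unlabeled arrestin peptide control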). The settings on record: FITC arrestin peptide, at 10 µM, stronger effect = higher value, AP2 beta2 appendage fragment, R879A mutant.
Test [12] in a line: cytosolic pH regulators acting via V-ATPase – S. cerevisiae, pHLuorin, HTS validation (AID 504600; in the data active = response above about 15%;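 note: plate controls were DMSO for no effect and reference compound for full effect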). The settings on record: V-ATPase proton transport, at 10 µM, stronger effect = higher value.
Test [13] has as its system anti-desmoglein-3 scFv antibody binding to human DSG3. Kind of test: blockers of pathogenic pemphigus antibody–desmoglein-3 binding – biochemical, validation compound set, bead-based, flow cytometry, pilot screen (AID 588368).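 Note: signal is the median channel fluorescence of bead-bound GFP antibody.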 The settings on record: Protein G beads, DSG3-Fc, scFv-GFP binding, at 10 µM, stronger effect = lower value.
A short description of test [14]: Nile Red efflux blockade in pump-expressing yeast – validation compound set, multiplex, phenotypic, pilot screen (AID 588506;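 active = efflux inhibition above 0.42, the validation set average plus 4 SD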;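 note: Nile Red retained in cells so higher fluorescence means more efflux inhibition; 0 = negative control wells and 1 = enniatin B 25 µM full block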). The settings on record: S. cerevisiae pump-expressing triplex, Nile Red efflux flow cytometry; at 10 µM; stronger effect = higher value; the pumps come from Candida albicans.
For test [15], the target named is ATP-binding cassette sub-family B member 6 (Homo sapiens) (UniProt Q9NP58). Kind of test: blockers of ABCB6-driven porphyrin uptake – K562-ABCB6 cells, flow cytometry, validation set, pilot screen (AID 588550;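 active = inhibition above the screen-wide mean plus 3 SD, about 51%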;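 note: 0% = DMSO wells and 100% = benzethonium chloride 70 µM positive control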). Particulars: K562-ABCB6 porphyrin accumulation, 1 h, at 10 µM, stronger effect = higher value.
Sequence of ATP-binding cassette sub-family B member 6 (Homo sapiens) (Q9NP58 whole entry, looked up): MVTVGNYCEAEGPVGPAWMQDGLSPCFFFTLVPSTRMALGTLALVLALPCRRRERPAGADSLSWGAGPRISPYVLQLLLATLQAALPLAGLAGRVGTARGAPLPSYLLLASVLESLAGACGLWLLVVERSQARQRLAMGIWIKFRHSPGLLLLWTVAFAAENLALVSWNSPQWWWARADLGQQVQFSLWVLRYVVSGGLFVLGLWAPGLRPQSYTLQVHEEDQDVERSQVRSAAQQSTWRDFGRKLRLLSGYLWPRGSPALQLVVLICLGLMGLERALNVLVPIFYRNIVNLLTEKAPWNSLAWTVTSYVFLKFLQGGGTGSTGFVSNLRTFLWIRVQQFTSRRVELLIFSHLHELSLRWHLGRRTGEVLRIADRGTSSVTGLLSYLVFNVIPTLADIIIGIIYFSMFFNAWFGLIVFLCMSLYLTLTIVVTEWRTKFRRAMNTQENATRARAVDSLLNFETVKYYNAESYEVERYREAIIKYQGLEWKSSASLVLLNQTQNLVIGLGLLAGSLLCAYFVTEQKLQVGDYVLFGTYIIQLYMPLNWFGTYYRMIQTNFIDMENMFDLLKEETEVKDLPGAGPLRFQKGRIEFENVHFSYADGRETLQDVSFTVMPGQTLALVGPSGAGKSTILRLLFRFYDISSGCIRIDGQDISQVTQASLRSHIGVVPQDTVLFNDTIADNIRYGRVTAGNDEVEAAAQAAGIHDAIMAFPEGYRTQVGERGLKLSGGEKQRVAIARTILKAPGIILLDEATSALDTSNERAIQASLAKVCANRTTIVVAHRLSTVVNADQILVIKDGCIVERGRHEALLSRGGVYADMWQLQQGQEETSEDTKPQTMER
Test [16] is described as follows: AML differentiation inducers, ER-HoxA9 marrow cells – cell-based, GFP/MAC1 double positive, flow cytometry, validation set, primary screen (AID 588685;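 active = differentiation response of at least 50%, scaled between solvent and reference control, from cells with both markers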;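 note: compound exposure lasts four days before antibody staining and flow analysis; 0% = DMSO wells and 100% = 5 µM fulvestrant positive control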). The settings on record: stronger effect = higher value, normalized: vehicle 0, fulvestrant 100.

Sequence of AP-2 complex subunit beta (Homo sapiens) (P63010 whole entry, looked up, the tested form may be a part, one chain of several): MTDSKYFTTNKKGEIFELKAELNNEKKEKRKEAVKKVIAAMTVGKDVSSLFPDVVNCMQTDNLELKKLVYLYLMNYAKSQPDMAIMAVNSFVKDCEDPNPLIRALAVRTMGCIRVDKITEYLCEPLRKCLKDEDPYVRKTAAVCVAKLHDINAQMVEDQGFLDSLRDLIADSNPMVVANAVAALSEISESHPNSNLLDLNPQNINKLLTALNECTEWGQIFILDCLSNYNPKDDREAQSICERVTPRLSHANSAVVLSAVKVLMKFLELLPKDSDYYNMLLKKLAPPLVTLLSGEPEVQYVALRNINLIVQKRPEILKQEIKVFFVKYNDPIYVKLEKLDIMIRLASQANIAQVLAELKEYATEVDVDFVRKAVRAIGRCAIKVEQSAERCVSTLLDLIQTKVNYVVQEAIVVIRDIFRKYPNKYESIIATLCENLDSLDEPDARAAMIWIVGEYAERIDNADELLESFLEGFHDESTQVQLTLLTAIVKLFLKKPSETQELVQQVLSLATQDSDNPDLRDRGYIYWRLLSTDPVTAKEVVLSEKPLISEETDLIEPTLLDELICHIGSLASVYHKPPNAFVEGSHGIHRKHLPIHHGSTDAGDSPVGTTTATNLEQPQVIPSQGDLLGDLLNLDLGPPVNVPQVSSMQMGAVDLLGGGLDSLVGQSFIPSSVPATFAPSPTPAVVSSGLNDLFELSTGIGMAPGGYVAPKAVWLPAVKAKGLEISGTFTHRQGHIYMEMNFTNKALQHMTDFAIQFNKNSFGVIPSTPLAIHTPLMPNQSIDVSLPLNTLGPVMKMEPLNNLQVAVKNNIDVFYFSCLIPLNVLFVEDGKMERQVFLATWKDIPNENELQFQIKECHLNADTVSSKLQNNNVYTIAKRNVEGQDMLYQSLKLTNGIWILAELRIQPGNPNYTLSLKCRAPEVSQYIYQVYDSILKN

A word on the inhibition: it is the relative decrease from the control value, in per cent. Turning to `O=C(O)[C@H](Cc1ccccc1)NC(=O)N1CCC(Cc2ccccc2)CC1`, the percent of DMSO control GFP in [1] is 104% (inactive). For the same compound, the GFP response vs DMSO in test [2] is 102% (inactive); in test [4], 100% (inactive). Further, in [3], the percent response of DMSO control is 96% (inactive). In addition, the GFP response, % of DMSO in [5] is 99.9% (inactive). The compound also registered a double positive events in test [6] of 67%. Further, in test [6], the vesicle binding response was 122% (inactive). Further, the values for the inhibition in test [7], in test [11] and in test [15] were -0.31% (inactive), 4.86% (inactive) and 6% (inactive), respectively. In addition, in test [8], the superoxide response (% of plate) is 108% (inactive). The aptamer binding inhibition in [9] was -6% (inactive). Moreover, the response is 9.92% (inactive) in [10] and 0.86% (inactive) in [12]. In addition, the binding (% of control) in test [13] is 99.5% (inactive). For the same compound, in [14], the efflux inhibition (fraction of control) is -0.18 (inactive). Also, the differentiation response in [16] is -5.68% (inactive).
In the case of `Cc1ccc(SCC(=O)Nc2nccs2)cc1`, in [1], the percent of DMSO control GFP was 101% (inactive). Further, the GFP response vs DMSO in test [2] is 105% (inactive); in test [4] it was 120% (inactive). In test [3], the percent response of DMSO control was 98.6% (inactive). Moreover, the GFP response, % of DMSO in test [5] was 99.7% (inactive). This compound came in with a double positive events in test [6] of 60.5%. In addition, in test [6], the vesicle binding response was 4850% (inactive). The values for the inhibition in [7], in test [11] and in [15] were 6.4% (inactive), -4.67% (inactive) and 4% (inactive), respectively. Moreover, in test [8], the superoxide response (% of plate) was 110% (inactive). The aptamer binding inhibition in test [9] was 4% (inactive). Besides, the response is -0.63% (inactive) in test [10] and -0.83% (inactive) in test [12]. For the same compound, the binding (% of control) in test [13] was 95.3% (inactive). Besides, the efflux inhibition (fraction of control) in [14] is -0.24 (inactive). The differentiation response in test [16] was -2.4% (inactive).
As for `CC1(C)CC(C(CC(=O)N2CCCC2)Cc2ccccc2)CCO1` (stereo not given), the percent of DMSO control GFP in [1] is 100% (inactive). For the same compound, the GFP response vs DMSO in test [2] is 99.7% (inactive); in test [4], 102% (inactive). The percent response of DMSO control in test [3] is 104% (inactive). For the same compound, the GFP response, % of DMSO in test [5] was 106% (inactive). Besides, the double positive events in test [6] is 62.9%. Further, the vesicle binding response in test [6] was 118% (inactive). Further, the inhibition is -2.43% (inactive) in [7], 21.8% (inactive) in test [11] and 18% (inactive) in test [15]. Further, in test [8], the superoxide response (% of plate) is 107% (inactive). Besides, in test [9], the aptamer binding inhibition is -2% (inactive). Moreover, the response in [10] is -11% (inactive); in test [12] it was -8.82% (inactive). Besides, the binding (% of control) in [13] was 103% (inactive). The efflux inhibition (fraction of control) in [14] was 0.36 (inactive). Also, in [16], the differentiation response is 15.9% (inactive).
For the compound `O=C(N1CCCC1)C12CC3CC(C1)CC(C(=O)N1CCCC1)(C3)C2`, the percent of DMSO control GFP in [1] is 99.5% (inactive). The GFP response vs DMSO in test [2] was 103% (inactive); in test [4], 124% (inactive). For the same compound, the percent response of DMSO control in test [3] is 101% (inactive). The GFP response, % of DMSO in [5] is 101% (inactive). For the same compound, the double positive events in [6] was 59.6%. Moreover, the vesicle binding response in [6] is 219% (inactive). The inhibition in test [7] was 9.13% (inactive); in [11], -3.27% (inactive); in test [15] it was 3% (inactive). Also, in test [8], the superoxide response (% of plate) was 104% (inactive). The aptamer binding inhibition in test [9] was -1% (inactive). Further, the values for the response in test [10] and in test [12] were -2.88% (inactive) and 0.92% (inactive), respectively. For the same compound, the binding (% of control) in test [13] is 101% (inactive). Further, the efflux inhibition (fraction of control) in test [14] was 0.15 (inactive). The differentiation response in test [16] was -7.2% (inactive).
`Cn1nc(-c2ccc(Cl)cc2)nc2c(=O)n(C)c(=O)nc1-2`: the percent of DMSO control GFP in [1] was 74.2% (active). Moreover, the GFP response vs DMSO in test [2] is 138% (inactive); in test [4], 137% (inactive). Besides, the percent response of DMSO control in test [3] was 74.4% (inactive). The GFP response, % of DMSO in [5] was 76.7% (inactive). Further, the double positive events in [6] stood at 62.1%. Moreover, the vesicle binding response in [6] is 215% (inactive). Also, the figures for the inhibition in test [7], in test [11] and in [15] were -12.2% (inactive), -4.09% (inactive) and -16% (inactive), respectively. In addition, in test [8], the superoxide response (% of plate) is 79.2% (inactive). Further, in test [9], the aptamer binding inhibition was 45% (active). Moreover, the response is 17.6% (inactive) in test [10] and 59.4% (active) in test [12]. The binding (% of control) in [13] is 108% (inactive). For the same compound, in [14], the efflux inhibition (fraction of control) is 0.12 (inactive). For the same compound, the differentiation response in test [16] is -4.99% (inactive).

Values taken from PubChem BioAssay.
